40 compounds from PubChem BioAssay (NCATS) can be followed below.

Records with an inconclusive call do not appear. A number with no mark means an inactive call. Active and inactive are the calls of the source. Calls come from the whole dose curve; as a rule, active = well fitted inhibition curve with a large enough effect; inconclusive = small, poorly fitted or top-dose-only effect; inactive = no such curve, though single readings can be large or run the other way.
Potency is the fitted concentration of half-maximal effect.

The nature of this experiment: BET inhibitor-based combinations targeting novel dependencies in MECOM-rearranged (r) AML: HNT-34 cell line (AID 2202234).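 For viability (% of control): plate controls were vehicle wells for no effect and cell-free wells for full effect.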 Note: nearly all actives have a fitted effect of over 35% in size. As to conditions: HNT-34 AML viability, CellTiter-Glo luminescence, 48 h; series mostly up to 46 µM; viability (% of control): at the top concentration. From the text:
Ecotropic viral insertion site 1 (EVI1) is located on chromosome 3q26.2 as part of the MECOM (MDS and EVI1 complex) locus. Under normal hematopoiesis, EVI1 is a regulator of hematopoietic stem cell maintenance and self-renewal and EVI1 levels decrease as the cells differentiate. In approximately 5-10% of de novo acute myeloid leukemia (AML) EVI1 is aberrantly expressed, including Chromosomal inv(3)(q21;q26.2) or t(3;3)(q21;q26.2) alterations (MECOM-r) that account for about 50% of AML with EVI1 overexpression 31. AMLs with high levels of EVI1 have a poor prognosis and an overall survival time averaging between 10-14 months. EVI1 overexpression confers resistance in leukemia cells, highlighting the need to develop new targeted therapies for EVI1 overexpressing AMLs. Here, we performed an unbiased chemical drug screening by evaluating the single agent activity of a collection of 2,480 oncology-focused, approved and investigational drugs (NCATS Mechanism Interrogation Plates, MIPE v5.0) against a panel of seven AML cell lines. These included four MECOM-r cell-lines (AML-191, AML-194, UCSD-AML1 and HNT-34) and three non-MECOM-r AMLs (MV4-11, OCI-AML3 and SET-2). Exploiting the mechanistic redundancy built in the library, we identified target-level sensitivities in MECOM-r AML cells and relative activity as compared to other AML subtypes.
A collection of 2480 mechanistically annotated dugs (MIPE v5.0) was used to screen four 3q26.2 rearranged AML cell lines and three non-3q26.2 rearranged AML cell lines. This library purposely exploits redundancy by including multiple inhibitors of key onco-targets, while simultaneously encompassing mechanistic diversity, targeting more than 800 distinct mechanisms of action. Briefly, cells were seeded in 5 uL of growth media using a Multidrop Combi dispenser into 1536 well white polystyrene tissue culture treated plates (Corning) at a density of 500cells/well. For each cell-line, for each of the 2480 drugs in MIPE v5.0 library, an 11-point dose curve was generated via a 1536 pin-tool. Plates were incubated for 48 hr at standard incubator conditions, covered by a stainless steel gasketed lid to prevent evaporation. Cell viability was determined by luminescence based, Cell Titer Glo assay (Promega). In detail, 3 uL of Cell Titer Glo were added to each well and plates were incubated at room temperature for 15 min with a stainless-steel lid in place. Luminescence readings were taken using a Viewlux (PerkinElmer) with a 2 s exposure time per plate. Compound dose-response curves were normalized to DMSO and empty well controls on each plate. Quantitative drug activity data from dose-response curves was determined utilizing area Under the Curve (AUC) and Z-transformed AUC (Z-AUC, a mean-centering transformation applied to each individual cell-line screened).
In general terms: In ATP-based viability assays light output follows the ATP content of the culture.
In the case of `CCNC1(C(N)=O)CCN(c2ncnc3c2nc(-c2ccccc2Cl)n3-c2ccc(Cl)cc2)CC1`, the Potency was 26.3 µM (active).

Turning to `NC[C@H](O)c1ccc(O)c(O)c1`, the “viability (% of control)” value is 94.4%.

In the case of `CCn1c(-c2nonc2N)nc2c(C#CC(C)(C)O)ncc(OC[C@H]3CCCNC3)c21`, the Potency is 16.6 µM (active).

Consider `COc1cc2ncnc(Nc3cc(Br)c(O)c(Br)c3)c2cc1OC`, for which the Potency was 18.6 µM (active).

With `O=P(O)(O)C(O)(Cn1ccnc1)P(=O)(O)O`, the viability (% of control) is 108% [at 5.12 µM].

Consider `C=CC(=O)Nc1cccc(Nc2nc(Nc3ccc(Oc4ccnc(C(=O)NC)c4)cc3)ncc2F)c1`, for which the Potency is 8.33 µM (active).

Take `C[C@@H](c1ncncc1F)[C@](O)(Cn1cncn1)c1ccc(F)cc1F`: the “viability (% of control)” value was 107%.

As to `CC1(C)CC(=O)c2c(C(F)(F)F)nn(-c3ccc(C(N)=O)c(NC4CCC(O)CC4)c3)c2C1` (stereo not given), the Potency was 0.0934 µM (active).

On to `Clc1ccc(COC(Cn2ccnc2)c2ccc(Cl)cc2Cl)c(Cl)c1` (stereo not given), for which the Potency was 16.6 µM (active).

With `C[C@@H](NCc1cc2ccccc2[nH]1)c1cccc2ccccc12`, the Potency is 10.5 µM (active).

Regarding `O=C(NCCCNc1nc(Nc2cccc(CN3CCOCC3)c2)ncc1C1CC1)C1CCC1`, the Potency is 16.6 µM (active).

Take `CO[C@@H](C(=O)N1Cc2[nH]nc(NC(=O)c3ccc(N4CCN(C)CC4)cc3)c2C1)c1ccccc1`: the Potency was 0.105 µM (active).

On to `O=C(NCC(=O)N1CCCC1)Nc1ccc2cnccc2c1`, for which the “viability (% of control)” value was 92.1%.

As to `COc1ccc(C2(C#N)CCC(C(=O)O)CC2)cc1OC1CCCC1` (stereo not given), the “viability (% of control)” value is 107%.

Turning to `C[C@]12CCC(=O)C=C1CC[C@@H]1[C@@H]2[C@@H](O)C[C@@]2(C)[C@H]1CC[C@]2(O)C(=O)CO`, the “viability (% of control)” value was 101%.

With `COc1cccc2cc(-c3nc(C4CCC(C(=O)O)CC4)n4ncnc(N)c34)[nH]c12` (stereo not given), the Potency is 0.833 µM (active).

For the compound `O=C(c1cncc(Br)c1)N1CCC(N2CCCC2)CC1`, the “viability (% of control)” value was 99.9%.

Take `CC(C)N(CCCNC(=O)Nc1ccc(C(C)(C)C)cc1)C[C@H]1O[C@@H](n2ccc3c(N)ncnc32)[C@H](O)[C@@H]1O`: the “viability (% of control)” value is 92.9%.

Consider `O=C(O)C(O)Cc1ccc(O)c(O)c1` (stereo not given), for which the “viability (% of control)” value was 91.6% [at 92.2 µM].

Turning to `O=C(O)c1cc(=O)[nH]c(=O)[nH]1`, the “viability (% of control)” value is 102%.

On to `COc1cc(CNC(=O)CCCC/C=C/C(C)C)ccc1O`, for which the Potency is 6.61 µM (active).

Turning to `Cc1cnc(Nc2ccc(F)cc2Cl)nc1-c1c[nH]c(C(=O)N[C@H](CO)c2cccc(Cl)c2)c1`, the Potency is 18.6 µM (active).

Take `Oc1ccc([C@@H]2Oc3ccc(O)cc3[C@@H]3CCC[C@@H]32)cc1`: the Potency is 9.34 µM (active).

On to `c1ccc(CNc2nc(NCc3ccccc3)c3ccccc3n2)cc1`, for which the Potency was 9.34 µM (active).

Take `CCc1cc(-c2n[nH]c(C)c2-c2ccc3c(c2)OCCO3)c(O)cc1O`: the Potency was 14.8 µM (active).

`CCCCC(=O)O[C@]1(C(=O)CO)[C@@H](C)C[C@H]2[C@@H]3CCC4=CC(=O)C=C[C@]4(C)[C@@]3(F)[C@@H](O)C[C@@]21C`: the Potency is 14.8 µM (active).

Turning to `COc1ccccc1OCC(O)CN1CCN(CC(=O)Nc2c(C)cccc2C)CC1` (stereo not given), the “viability (% of control)” value was 113%.

As to `COC(=O)/C=C/C(=O)N(O)CCCCNCc1ccc(COC(=O)Nc2cccc3ccccc23)cc1`, the Potency is 5.9 µM (active).

For the compound `CCCOc1ccn2c(C(C)=O)cc(-c3ccccc3S(C)(=O)=O)c2c1`, the Potency was 18.6 µM (active).

With `Cc1cnc(NC(=O)C2=C(O)c3ccccc3S(=O)(=O)N2C)s1`, the Potency result was “inactive”.

Take `COc1ccc(CC2=NN3C([C@@H](CCc4ccccc4)[C@@H](C)O)=NC(C)C3C(=O)N2)cc1OC` (stereo not given in full): the Potency was 18.6 µM (active).

As for `CC[C@H](NC(C)C)[C@H](O)c1ccc(O)c2[nH]c(=O)ccc12`, the “viability (% of control)” value is 113%.

As for `O=[N+]([O-])c1cn2c(n1)OC[C@@H](OCc1ccc(OC(F)(F)F)cc1)C2`, the “viability (% of control)” value is 94.7%.

Consider `O=c1c(O)c(-c2ccc(O)c(O)c2)oc2cc(O)cc(O)c12`, for which the “viability (% of control)” value was 111%.

With `O=S(=O)(O)CCSSCCS(=O)(=O)O`, the “viability (% of control)” value is 104%.

Take `CC(C)c1cc(C(C)C)c(CC(=O)NS(=O)(=O)Oc2c(C(C)C)cccc2C(C)C)c(C(C)C)c1`: the Potency is 7.42 µM (active).

In the case of `CN1CC[C@@H](c2c(O)cc(O)c3c(=O)cc(-c4ccccc4Cl)oc23)[C@@H](O)C1`, the Potency is 0.468 µM (active).

`FC(F)(F)c1ccc(/C=C/c2nc(COc3ccc(CCCCn4ccnn4)cc3)co2)cc1`: the “viability (% of control)” value was 82%.

With `C=CC(=O)Nc1cccc(Sc2nc(Nc3ccc(N4CCN(C)CC4)cc3)ncc2Cl)c1`, the Potency is 6.61 µM (active).

Consider `COc1nc(C)cnc1NS(=O)(=O)c1cccnc1-c1ccc(-c2nnco2)cc1`, for which the “viability (% of control)” value is 102%.
